Holding throughout (assay): DAPPL (digital affinity profiling via proximity ligation, sequencing); 10 mM Tris-HCl pH 7.5, 50 mM NaCl, 1 mM DTT, 4% glycerol, room temperature, 30 min; GST-TFs on glutathione beads, 16-mer random dsDNA library, 0.1% formaldehyde crosslink after washing; high values mean tight binding
The target of one assay is T1, FLI1 (Homo sapiens, UniProt Q01543 1-452).
T1 sequence: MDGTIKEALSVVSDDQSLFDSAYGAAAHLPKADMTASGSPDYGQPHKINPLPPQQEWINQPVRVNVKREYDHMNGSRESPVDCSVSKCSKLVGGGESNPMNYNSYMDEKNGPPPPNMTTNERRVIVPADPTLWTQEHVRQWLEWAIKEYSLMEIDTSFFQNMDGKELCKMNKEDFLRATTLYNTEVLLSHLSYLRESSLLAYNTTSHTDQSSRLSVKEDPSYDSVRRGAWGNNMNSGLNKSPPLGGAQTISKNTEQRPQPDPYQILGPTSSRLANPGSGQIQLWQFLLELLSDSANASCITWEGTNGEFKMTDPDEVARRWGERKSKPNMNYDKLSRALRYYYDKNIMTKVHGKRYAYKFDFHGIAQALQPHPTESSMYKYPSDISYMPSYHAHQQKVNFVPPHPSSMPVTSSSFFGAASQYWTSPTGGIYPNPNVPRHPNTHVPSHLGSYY
Conditions: protein: recombinant; tags: N-terminal GST; dsDNA, one strand shown. The procedure, abridged:
(§1)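 The binding signal reported is, for every hexamer, its read frequency for a factor over its read frequency for the tag-only sample. Reads came from pools of yeast-expressed, GST-fused human transcription factors on glutathione beads, barcoded with DNA and mixed with that sample, which were incubated with 200 nmole of a random double-stranded 16-mer DNA library in Tris/NaCl/DTT/glycerol buffer at room temperature for 30 min. After washing, the pools were crosslinked with 0.1% formaldehyde, proximity-ligated with BsaI/T4 ligase for 1 h at 37 °C, PCR-amplified and sequenced on an Illumina NextSeq500.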

In a further assay the target is T2, ELK1 (Homo sapiens, UniProt P19419 1-428).
T2 sequence: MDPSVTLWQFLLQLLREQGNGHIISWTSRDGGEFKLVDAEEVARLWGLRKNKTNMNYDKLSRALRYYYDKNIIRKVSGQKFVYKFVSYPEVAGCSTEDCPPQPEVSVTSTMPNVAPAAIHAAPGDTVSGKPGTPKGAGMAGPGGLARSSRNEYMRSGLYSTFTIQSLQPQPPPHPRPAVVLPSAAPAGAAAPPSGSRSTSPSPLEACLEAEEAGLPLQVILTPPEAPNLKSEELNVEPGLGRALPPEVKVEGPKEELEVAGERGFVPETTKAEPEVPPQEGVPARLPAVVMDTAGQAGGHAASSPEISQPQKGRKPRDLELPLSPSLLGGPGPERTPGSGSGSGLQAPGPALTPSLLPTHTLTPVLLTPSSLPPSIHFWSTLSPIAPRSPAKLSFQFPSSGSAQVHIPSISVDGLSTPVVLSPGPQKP
The settings on record: protein: recombinant; tags: N-terminal GST; dsDNA, one strand shown. In a few lines: as §1

Another assay deals with T3, GABPA (Homo sapiens, UniProt Q06546 1-454).
T3 sequence: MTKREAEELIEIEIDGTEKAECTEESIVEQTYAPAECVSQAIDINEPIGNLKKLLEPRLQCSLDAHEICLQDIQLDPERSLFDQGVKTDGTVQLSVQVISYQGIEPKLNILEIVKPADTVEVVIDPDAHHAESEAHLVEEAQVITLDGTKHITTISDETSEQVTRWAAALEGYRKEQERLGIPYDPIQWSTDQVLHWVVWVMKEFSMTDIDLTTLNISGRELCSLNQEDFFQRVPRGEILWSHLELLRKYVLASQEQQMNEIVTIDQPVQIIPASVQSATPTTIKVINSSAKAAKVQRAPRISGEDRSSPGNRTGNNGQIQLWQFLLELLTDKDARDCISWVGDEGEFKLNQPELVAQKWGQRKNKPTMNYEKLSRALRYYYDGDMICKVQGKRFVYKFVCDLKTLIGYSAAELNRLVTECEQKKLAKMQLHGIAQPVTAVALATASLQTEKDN
Conditions: protein: recombinant; tags: N-terminal GST; dsDNA, one strand shown. In a few lines:
as §1

Another assay addresses T4, ERG (Homo sapiens, UniProt P11308 1-479).
T4 sequence: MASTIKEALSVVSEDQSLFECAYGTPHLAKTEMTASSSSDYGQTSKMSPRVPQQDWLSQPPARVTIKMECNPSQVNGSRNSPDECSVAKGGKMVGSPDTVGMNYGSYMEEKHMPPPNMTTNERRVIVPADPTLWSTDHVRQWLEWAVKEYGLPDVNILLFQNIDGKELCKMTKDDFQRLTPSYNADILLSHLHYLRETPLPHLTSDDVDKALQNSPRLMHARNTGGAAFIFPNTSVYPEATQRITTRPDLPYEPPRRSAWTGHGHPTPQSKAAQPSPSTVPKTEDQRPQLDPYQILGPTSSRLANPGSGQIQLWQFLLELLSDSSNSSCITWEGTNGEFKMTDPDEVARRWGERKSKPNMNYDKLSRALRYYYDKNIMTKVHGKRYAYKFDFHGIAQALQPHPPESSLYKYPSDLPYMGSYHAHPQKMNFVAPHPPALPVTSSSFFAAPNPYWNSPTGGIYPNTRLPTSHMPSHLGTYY
The settings on record: protein: recombinant; tags: N-terminal GST; dsDNA, one strand shown. In a few lines:
as §1

In the next assay the target is ELF1 (Homo sapiens, UniProt P32519 1-619). The settings on record: protein: recombinant; tags: N-terminal GST; dsDNA, one strand shown. The procedure, abridged:
as §1

The target in a further assay is T5, EHF (Homo sapiens, UniProt Q9NZC4 1-300).
T5 sequence: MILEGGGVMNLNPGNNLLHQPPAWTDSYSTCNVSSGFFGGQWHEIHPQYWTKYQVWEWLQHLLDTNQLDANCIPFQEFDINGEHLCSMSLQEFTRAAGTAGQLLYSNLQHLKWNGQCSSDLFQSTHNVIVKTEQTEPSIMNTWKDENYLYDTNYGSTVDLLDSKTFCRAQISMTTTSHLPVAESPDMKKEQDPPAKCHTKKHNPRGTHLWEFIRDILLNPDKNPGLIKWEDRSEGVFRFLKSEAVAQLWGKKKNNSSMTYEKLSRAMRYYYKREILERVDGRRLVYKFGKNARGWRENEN
Conditions: protein: recombinant; tags: N-terminal GST; dsDNA, one strand shown. The procedure, abridged:
as §1

The target in another assay is SPI1 (Homo sapiens, UniProt P17947 1-270). Conditions: protein: recombinant; tags: N-terminal GST; dsDNA, one strand shown. In a few lines: as §1
The target in another assay is SPIB (Homo sapiens, UniProt Q01892 1-262). Conditions: protein: recombinant; tags: N-terminal GST; dsDNA, one strand shown. In a few lines:
as §1

The target of the next assay is T6, ELK3 (Homo sapiens, UniProt P41970 1-407).
T6 sequence: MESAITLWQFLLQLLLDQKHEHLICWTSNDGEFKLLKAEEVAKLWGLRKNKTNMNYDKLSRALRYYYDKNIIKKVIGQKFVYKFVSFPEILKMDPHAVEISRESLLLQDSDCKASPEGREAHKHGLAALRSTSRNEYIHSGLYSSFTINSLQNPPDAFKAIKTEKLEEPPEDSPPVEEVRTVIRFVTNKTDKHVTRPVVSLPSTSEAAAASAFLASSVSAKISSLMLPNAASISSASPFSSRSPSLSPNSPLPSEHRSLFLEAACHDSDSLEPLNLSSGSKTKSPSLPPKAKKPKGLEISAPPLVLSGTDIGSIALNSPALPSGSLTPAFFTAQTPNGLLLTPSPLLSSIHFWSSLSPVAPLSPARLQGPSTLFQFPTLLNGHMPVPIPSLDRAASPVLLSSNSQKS
Conditions: protein: recombinant; tags: N-terminal GST; dsDNA, one strand shown. In a few lines: as §1

In a further assay the target is T7, FEV (Homo sapiens, UniProt Q99581 1-238).
T7 sequence: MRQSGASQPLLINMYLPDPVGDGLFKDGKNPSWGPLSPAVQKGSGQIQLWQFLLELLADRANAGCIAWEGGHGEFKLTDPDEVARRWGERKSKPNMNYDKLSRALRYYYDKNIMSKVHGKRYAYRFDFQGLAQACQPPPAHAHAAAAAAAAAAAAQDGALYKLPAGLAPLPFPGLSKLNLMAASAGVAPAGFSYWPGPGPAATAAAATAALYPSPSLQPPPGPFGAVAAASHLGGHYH
The settings on record: protein: recombinant; tags: N-terminal GST; dsDNA, one strand shown. The procedure, abridged:
as §1

In a further assay the target is ETV5 (Homo sapiens, UniProt P41161 1-510). Conditions: protein: recombinant; tags: N-terminal GST; dsDNA, one strand shown. The procedure, abridged: as §1
A further assay deals with HSF1 (Homo sapiens, UniProt Q00613 1-529). Conditions: protein: recombinant; tags: N-terminal GST; chain copies: 3; dsDNA, one strand shown. The procedure, abridged: as §1
The target in a further assay is T8, SPIC (Homo sapiens, UniProt Q8N5J4 1-248).
T8 sequence: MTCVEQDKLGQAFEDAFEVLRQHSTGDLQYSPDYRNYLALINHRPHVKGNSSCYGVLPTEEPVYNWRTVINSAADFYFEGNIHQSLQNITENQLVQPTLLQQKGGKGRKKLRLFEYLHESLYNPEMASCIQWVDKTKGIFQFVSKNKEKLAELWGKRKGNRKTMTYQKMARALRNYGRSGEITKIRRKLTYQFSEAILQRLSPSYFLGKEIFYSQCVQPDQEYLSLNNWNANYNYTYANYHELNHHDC
Conditions: protein: recombinant; tags: N-terminal GST; dsDNA, one strand shown. In a few lines:
as §1

The target in another assay is ELF4 (Homo sapiens, UniProt Q99607 1-663). Conditions: protein: recombinant; tags: N-terminal GST; dsDNA, one strand shown. In a few lines: as §1
For the next assay, the target named is T9, ELK4 (Homo sapiens, UniProt P28324-2 1-405).
T9 sequence: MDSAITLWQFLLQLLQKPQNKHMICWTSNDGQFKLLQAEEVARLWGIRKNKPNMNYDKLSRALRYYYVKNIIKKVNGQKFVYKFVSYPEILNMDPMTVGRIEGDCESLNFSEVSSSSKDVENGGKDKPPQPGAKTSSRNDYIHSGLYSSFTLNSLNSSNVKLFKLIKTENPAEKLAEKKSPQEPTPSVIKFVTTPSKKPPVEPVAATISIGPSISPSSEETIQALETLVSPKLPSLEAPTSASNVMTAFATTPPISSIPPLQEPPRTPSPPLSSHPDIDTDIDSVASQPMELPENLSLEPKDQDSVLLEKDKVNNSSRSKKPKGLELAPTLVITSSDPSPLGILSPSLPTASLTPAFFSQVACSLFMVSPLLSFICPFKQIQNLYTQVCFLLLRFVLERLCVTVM
Conditions: protein: recombinant; tags: N-terminal GST; dsDNA, one strand shown. In a few lines: as §1

For another assay, the target named is T10, ETV2 (Homo sapiens, UniProt O00321 1-342).
T10 sequence: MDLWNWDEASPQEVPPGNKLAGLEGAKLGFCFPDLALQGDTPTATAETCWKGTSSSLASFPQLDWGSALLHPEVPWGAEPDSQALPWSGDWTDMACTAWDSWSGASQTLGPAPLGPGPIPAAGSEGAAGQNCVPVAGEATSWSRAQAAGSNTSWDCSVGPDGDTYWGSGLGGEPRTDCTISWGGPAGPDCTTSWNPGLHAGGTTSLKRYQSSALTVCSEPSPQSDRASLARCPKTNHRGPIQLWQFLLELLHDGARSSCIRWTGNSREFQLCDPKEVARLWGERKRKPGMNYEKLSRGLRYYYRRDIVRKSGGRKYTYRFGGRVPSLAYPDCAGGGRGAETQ
Conditions: protein: recombinant; tags: N-terminal GST; dsDNA, one strand shown. The procedure, abridged: as §1

For a further assay, the target named is CRX (Homo sapiens, UniProt O43186 1-299). Conditions: protein: recombinant; tags: N-terminal GST; dsDNA, one strand shown. The procedure, abridged:
as §1

The target of a further assay is ETV1 (Homo sapiens, UniProt P50549 1-477). The settings on record: protein: recombinant; tags: N-terminal GST; dsDNA, one strand shown. In a few lines:
as §1

ETV5, sequence (P41161 whole entry): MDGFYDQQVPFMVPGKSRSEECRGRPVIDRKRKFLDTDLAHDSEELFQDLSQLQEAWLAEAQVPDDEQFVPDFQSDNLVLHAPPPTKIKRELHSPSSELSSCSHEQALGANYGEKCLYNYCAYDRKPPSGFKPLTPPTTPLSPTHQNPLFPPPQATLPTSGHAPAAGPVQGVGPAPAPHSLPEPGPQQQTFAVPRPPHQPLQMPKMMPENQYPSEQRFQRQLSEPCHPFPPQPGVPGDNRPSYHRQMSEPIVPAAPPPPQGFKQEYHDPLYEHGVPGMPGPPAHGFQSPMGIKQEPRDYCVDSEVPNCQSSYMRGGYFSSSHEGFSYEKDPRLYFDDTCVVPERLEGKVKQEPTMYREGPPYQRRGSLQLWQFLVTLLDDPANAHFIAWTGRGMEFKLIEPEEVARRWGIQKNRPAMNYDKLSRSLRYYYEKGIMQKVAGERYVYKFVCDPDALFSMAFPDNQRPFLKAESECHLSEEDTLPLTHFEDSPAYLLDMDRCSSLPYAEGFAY
SPIB, sequence (Q01892 whole entry): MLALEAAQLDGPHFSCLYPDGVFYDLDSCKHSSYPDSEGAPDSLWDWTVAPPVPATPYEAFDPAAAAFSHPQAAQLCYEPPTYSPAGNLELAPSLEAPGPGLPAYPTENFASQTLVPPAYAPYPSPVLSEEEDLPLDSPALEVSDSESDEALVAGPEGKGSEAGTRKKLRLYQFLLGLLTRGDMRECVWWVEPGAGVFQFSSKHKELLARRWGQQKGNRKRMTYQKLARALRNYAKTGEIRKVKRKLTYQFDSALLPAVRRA
CRX, sequence (O43186 whole entry): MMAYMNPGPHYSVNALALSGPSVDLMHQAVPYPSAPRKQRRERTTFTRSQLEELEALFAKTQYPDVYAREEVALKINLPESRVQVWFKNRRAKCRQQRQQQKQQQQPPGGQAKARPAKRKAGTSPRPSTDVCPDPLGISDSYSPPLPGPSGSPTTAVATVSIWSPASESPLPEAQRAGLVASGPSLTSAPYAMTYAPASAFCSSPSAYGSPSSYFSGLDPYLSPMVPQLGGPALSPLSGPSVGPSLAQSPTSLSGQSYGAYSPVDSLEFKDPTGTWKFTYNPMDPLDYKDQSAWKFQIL
ELF1, sequence (P32519 whole entry): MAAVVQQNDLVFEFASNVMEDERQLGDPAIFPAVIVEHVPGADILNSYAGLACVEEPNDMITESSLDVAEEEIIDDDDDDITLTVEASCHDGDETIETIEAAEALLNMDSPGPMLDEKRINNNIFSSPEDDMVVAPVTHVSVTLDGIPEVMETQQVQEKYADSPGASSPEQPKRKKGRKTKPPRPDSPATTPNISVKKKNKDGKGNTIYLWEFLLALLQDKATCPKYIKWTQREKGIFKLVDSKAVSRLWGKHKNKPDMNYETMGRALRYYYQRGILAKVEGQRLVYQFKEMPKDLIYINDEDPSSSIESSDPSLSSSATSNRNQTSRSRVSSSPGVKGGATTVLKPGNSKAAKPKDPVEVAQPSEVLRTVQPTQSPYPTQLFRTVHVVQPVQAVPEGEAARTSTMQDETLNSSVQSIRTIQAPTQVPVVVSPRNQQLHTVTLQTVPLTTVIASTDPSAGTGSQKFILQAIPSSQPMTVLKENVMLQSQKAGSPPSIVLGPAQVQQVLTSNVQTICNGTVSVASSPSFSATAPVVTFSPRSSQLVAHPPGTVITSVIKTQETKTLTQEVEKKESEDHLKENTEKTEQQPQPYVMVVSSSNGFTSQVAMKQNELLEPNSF
ETV1, sequence (P50549 whole entry): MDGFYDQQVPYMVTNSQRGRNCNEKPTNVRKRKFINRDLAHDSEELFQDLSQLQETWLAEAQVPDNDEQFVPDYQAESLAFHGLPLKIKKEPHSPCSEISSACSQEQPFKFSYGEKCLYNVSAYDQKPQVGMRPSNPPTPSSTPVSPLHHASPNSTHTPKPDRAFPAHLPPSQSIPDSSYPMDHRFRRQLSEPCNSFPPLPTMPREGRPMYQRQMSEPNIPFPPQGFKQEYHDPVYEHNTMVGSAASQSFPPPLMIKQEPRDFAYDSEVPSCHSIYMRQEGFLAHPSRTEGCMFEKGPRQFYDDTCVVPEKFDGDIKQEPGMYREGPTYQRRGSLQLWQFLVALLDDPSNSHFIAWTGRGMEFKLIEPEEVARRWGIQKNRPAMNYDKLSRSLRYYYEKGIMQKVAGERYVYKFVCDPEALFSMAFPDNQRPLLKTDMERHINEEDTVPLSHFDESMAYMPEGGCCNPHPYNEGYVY
ELF4, sequence (Q99607 whole entry): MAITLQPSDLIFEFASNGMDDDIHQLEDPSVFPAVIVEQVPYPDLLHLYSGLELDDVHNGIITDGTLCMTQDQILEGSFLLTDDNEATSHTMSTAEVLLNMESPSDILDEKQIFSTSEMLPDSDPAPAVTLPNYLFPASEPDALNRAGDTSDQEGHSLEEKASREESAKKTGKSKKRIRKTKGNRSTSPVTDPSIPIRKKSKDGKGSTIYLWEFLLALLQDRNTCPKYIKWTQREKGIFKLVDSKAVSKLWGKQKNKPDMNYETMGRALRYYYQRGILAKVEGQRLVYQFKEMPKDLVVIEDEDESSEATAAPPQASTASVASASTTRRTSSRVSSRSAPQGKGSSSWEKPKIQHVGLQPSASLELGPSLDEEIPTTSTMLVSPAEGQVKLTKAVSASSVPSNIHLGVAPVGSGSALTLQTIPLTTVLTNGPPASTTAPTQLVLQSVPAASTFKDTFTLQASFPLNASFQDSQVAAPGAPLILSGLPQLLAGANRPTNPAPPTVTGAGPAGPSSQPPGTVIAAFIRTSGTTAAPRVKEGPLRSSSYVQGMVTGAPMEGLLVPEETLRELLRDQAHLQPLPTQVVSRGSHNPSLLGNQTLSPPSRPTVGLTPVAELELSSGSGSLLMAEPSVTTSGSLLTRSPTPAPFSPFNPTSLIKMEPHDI
HSF1, sequence (Q00613 whole entry): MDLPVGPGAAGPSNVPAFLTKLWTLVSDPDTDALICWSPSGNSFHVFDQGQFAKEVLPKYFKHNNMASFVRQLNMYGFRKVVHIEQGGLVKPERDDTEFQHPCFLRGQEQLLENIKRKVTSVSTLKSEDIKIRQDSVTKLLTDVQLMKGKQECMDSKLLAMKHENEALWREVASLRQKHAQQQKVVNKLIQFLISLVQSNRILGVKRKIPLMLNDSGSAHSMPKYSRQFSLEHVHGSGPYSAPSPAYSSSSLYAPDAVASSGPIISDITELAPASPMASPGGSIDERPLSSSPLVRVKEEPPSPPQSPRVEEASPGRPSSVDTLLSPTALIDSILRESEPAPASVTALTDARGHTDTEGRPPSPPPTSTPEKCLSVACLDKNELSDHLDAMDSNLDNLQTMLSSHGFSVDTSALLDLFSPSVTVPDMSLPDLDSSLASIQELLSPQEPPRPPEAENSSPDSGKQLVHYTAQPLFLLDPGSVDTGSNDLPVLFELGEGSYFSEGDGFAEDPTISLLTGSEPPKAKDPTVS

As to CGATAA, the binding signal with FLI1 was 1.12 fold enrichment (6-mer frequency, TF over GST control); with ELK1, 1.02 fold enrichment (6-mer frequency, TF over GST control); with GABPA it was 1.06 fold enrichment (6-mer frequency, TF over GST control); with ERG it was 1.09 fold enrichment (6-mer frequency, TF over GST control); with ELF1, 1.08 fold enrichment (6-mer frequency, TF over GST control); with EHF it was 1.03 fold enrichment (6-mer frequency, TF over GST control). Besides, the binding signal with SPI1 was 1.08 fold enrichment (6-mer frequency, TF over GST control); with SPIB, 1.19 fold enrichment (6-mer frequency, TF over GST control); in the assay with ELK3, 1.2 fold enrichment (6-mer frequency, TF over GST control); in the assay with FEV, 1.02 fold enrichment (6-mer frequency, TF over GST control); with ETV5, 1.04 fold enrichment (6-mer frequency, TF over GST control); with HSF1 it was 1.51 fold enrichment (6-mer frequency, TF over GST control). The binding signal was 1.12 fold enrichment (6-mer frequency, TF over GST control) with SPIC; 1.16 fold enrichment (6-mer frequency, TF over GST control) with ELF4; 1.1 fold enrichment (6-mer frequency, TF over GST control) with ELK4; 1.19 fold enrichment (6-mer frequency, TF over GST control) with ETV2; 1.75 fold enrichment (6-mer frequency, TF over GST control) with CRX; 1.09 fold enrichment (6-mer frequency, TF over GST control) with ETV1.

The values above are taken from paper PMC7862700, “An all-to-all approach to the identification of sequence-specific readers for epigenetic DNA modifications on cytosine”.
